# Reference: PubChem BioAssay (EPA / NIEHS)
# Results filed as inconclusive are left out. Where a structure was tested more than once in an assay, its records may differ in their call. The source made the active and inactive calls. Rule for the calls, unless noted: active = hit-call score of the fitted dose curve at least 0.9, where 1 is the maximum; inactive = score below 0.9.
# How the values were obtained:
# [1] = read-out: succinate dehydrogenase complex iron sulfur subunit B (SDHB), SDHB (gene 6390); assay: LTEA_HepaRG_SDHB: Life Technologies and Expression Analysis (LTEA) Assay for succinate dehydrogenase complex iron sulfur subunit B (SDHB) using HepaRG (AID 2283528); details: mRNA level, 48 h; actives raise or lower the signal
# Procedure, shortened: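 HepaRG, 48 h exposure, 8-pt half-log series from 100 uM in 0.5% DMSO, duplicates. Readout: SDHB mRNA by Fluidigm qRT-PCR vs housekeeping genes; bidirectional fit relative to DMSO.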
# [2] = read-out: Signal transducer and activator of transcription 3 (Homo sapiens) (UniProt P40763); assay: LTEA_HepaRG_STAT3: Life Technologies and Expression Analysis (LTEA) Assay for Signal transducer and activator of transcription (STAT3) using HepaRG (AID 2283529); details: mRNA level, 48 h; actives raise or lower the signal
# Procedure, shortened: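 HepaRG, 48 h exposure, 8-pt half-log series (top 100 uM), 0.5% DMSO vehicle, duplicates. Readout: STAT3 transcript by Fluidigm qRT-PCR, housekeeping-normalized; bidirectional fit vs DMSO baseline.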
# [3] = read-out: solute carrier (SLCO1B1), SLCO1B1 (gene 10599); assay: LTEA_HepaRG_SLCO1B1: Life Technologies and Expression Analysis (LTEA) Assay for solute carrier (SLCO1B1) using HepaRG (AID 2283530); details: mRNA level, 48 h; actives raise or lower the signal
# Procedure, shortened: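 Gain or loss of SLCO1B1 mRNA is fitted against the 0.5% DMSO vehicle in human HepaRG liver cells treated 48 h at up to 100 uM in half-log steps. Expression comes from qRT-PCR normalized to endogenous controls.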
# [4] = read-out: sulfotransferase 2A1 (SULT2A1), SULT2A1 (gene 6822); assay: LTEA_HepaRG_SULT2A1: Life Technologies and Expression Analysis (LTEA) Assay for sulfotransferase 2A1 (SULT2A1) using HepaRG (AID 2283531); details: mRNA level, 48 h; actives raise or lower the signal
# Procedure, shortened: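 Cells were plated and cultured 48 h, switched to serum-free induction medium, then dosed in duplicate for 48 h (8 concentrations, max 100 uM). RNA was isolated and SULT2A1 expression measured by qRT-PCR; gain or loss of signal fitted relative to DMSO.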
# [5] = read-out: Transforming Growth Factor (TGFA), TGFA (gene 7039); assay: LTEA_HepaRG_TGFA: Life Technologies and Expression Analysis (LTEA) Assay for Transforming Growth Factor (TGFA) using HepaRG (AID 2283532); details: mRNA level, 48 h; actives raise or lower the signal
# Procedure, shortened: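 qRT-PCR read-out of TGFA transcript, normalized to three housekeeping genes, fitted bidirectionally against 0.5% DMSO baseline. Human HepaRG cultures received chemicals for 48 h at eight half-log concentrations, top 100 uM.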
# [6] = read-out: Transforming Growth Factor (TGFB1), TGFB1 (gene 7040); assay: LTEA_HepaRG_TGFB1: Life Technologies and Expression Analysis (LTEA) Assay for Transforming Growth Factor (TGFB1) Transporter using HepaRG (AID 2283533); details: mRNA level, 48 h; actives raise or lower the signal
# Procedure, shortened: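 Expression change of TGFB1 in human HepaRG cells is measured after a 48 h chemical exposure, up to 100 uM in 0.5% DMSO vehicle. Curves are fitted in both directions relative to the DMSO baseline.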
# TIMP1, TIMP1 (gene 7076) = assay: LTEA_HepaRG_TIMP1: Life Technologies and Expression Analysis (LTEA) Assay for TIMP1 using HepaRG (AID 2283534); details: mRNA level, 48 h; actives raise or lower the signal
# Procedure, shortened: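 We dosed human liver HepaRG cultures for 48 hours with up to 100 uM test chemical and measured TIMP1 expression by qRT-PCR. Activity in either direction is fitted relative to the 0.5% DMSO vehicle.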
# [7] = read-out: Tumor necrosis factor receptor 1 (TNFRSF1A), TNFRSF1A (gene 7132); assay: LTEA_HepaRG_TNFRSF1A: Life Technologies and Expression Analysis (LTEA) Assay for Tumor necrosis factor receptor 1 (TNFRSF1A) using HepaRG (AID 2283535); details: mRNA level, 48 h; actives raise or lower the signal
# Procedure, shortened: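 Expression of TNFRSF1A in human HepaRG liver cells was measured by qRT-PCR 48 h after chemical dosing (maximum 100 uM). Bidirectional curve fitting used 0.5% DMSO as baseline.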
# [8] = read-out: Thyroid Hormone Responsive (THRSP), THRSP (gene 7069); assay: LTEA_HepaRG_THRSP: Life Technologies and Expression Analysis (LTEA) Assay for Thyroid Hormone Responsive (THRSP) using HepaRG (AID 2283536); details: mRNA level, 48 h; actives raise or lower the signal
# Procedure, shortened: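 qRT-PCR read-out (Fluidigm TaqMan), housekeeping-normalized (ACTB/GAPDH/POLR2A). HepaRG, 48 h chemical exposure, 8-pt half-log series from 100 uM in 0.5% DMSO, duplicates. Bidirectional curve fit vs 0.5% DMSO baseline.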
# [9] = read-out: Cellular tumor antigen p53 (Homo sapiens) (UniProt P04637); assay: LTEA_HepaRG_TP53: Life Technologies and Expression Analysis (LTEA) Assay for Tumor Protein P53 (TP53) using HepaRG (AID 2283537); details: mRNA level, 48 h; actives raise or lower the signal
# Procedure, shortened: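 HepaRG, 48 h exposure, top 100 uM, half-log 8-point, 0.5% DMSO vehicle, duplicates. Read: TP53 mRNA by TaqMan qRT-PCR, normalised to ACTB/GAPDH/POLR2A; bidirectional fit vs DMSO.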
# [10] = read-out: UDP glucuronosyltransferase (UGT1A1), UGT1A1 (gene 54658); assay: LTEA_HepaRG_UGT1A1: Life Technologies and Expression Analysis (LTEA) Assay for UDP glucuronosyltransferase (UGT1A1) using HepaRG (AID 2283538); details: mRNA level, 48 h; actives raise or lower the signal
# Procedure, shortened: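 mRNA induction or loss of UGT1A1, by TaqMan qRT-PCR, in duplicate HepaRG wells after 48 h exposure to half-log dilutions topping at 100 uM; DMSO (0.5%) served as baseline.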
# [11] = read-out: UDP glucuronosyltransferase (UGT1A6), UGT1A6 (gene 54578); assay: LTEA_HepaRG_UGT1A6: Life Technologies and Expression Analysis (LTEA) Assay for UDP glucuronosyltransferase (UGT1A6) using HepaRG (AID 2283539); details: mRNA level, 48 h; actives raise or lower the signal
# Procedure, shortened: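 Endpoint is UGT1A6 transcript induction or loss in a human liver cell line, quantified by TaqMan qRT-PCR 48 h after dosing. Concentrations ran from 100 uM downward in half-log steps in 0.5% DMSO; activity was fitted in both directions versus vehicle.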
# [12] = LTEA_HepaRG_LDH_cytotoxicity: Cytotoxicity Assessment in the Life Technologies and Expression Analysis (LTEA) Assay (AID 2283563; active = hit-call score of the fitted dose curve at least 0.9, where 1 is the maximum;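 for AC50: LDH activity released into spent culture medium as a marker of cell death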)
# Procedure, shortened: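 Human HepaRG hepatic cells are treated with test chemicals for 48 h at up to 100 uM in 0.5% DMSO. Cytotoxicity is scored from medium LDH against the vehicle control.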
# [13] = TOX21_p53_BLA_p2_viability: Viability Assessment in the Tox21 HCT-116 p53 Agonism Beta-lactamase Assay, Phase 2 (AID 2283591; active = hit-call score of the fitted dose curve at least 0.9, where 1 is the maximum;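 note: compound exposure lasted 16 h at 37 °C; actives lower the ATP signal meaning cytotoxicity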)
# Procedure, shortened: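 HCT116 p53-bla cells, 4000/well, dosed after 5 h plating (217-fold dilution of DMSO stocks) and incubated 16 h at 37C. Viability taken as cellular ATP by CellTiter-Glo luminescence after 30 min RT; signal loss marks cytotoxicity.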
# [14] = target: Cellular tumor antigen p53 (Homo sapiens) (UniProt P04637); assay: TOX21_p53_BLA_p2_ratio: Tox21 HCT-116 p53 Agonism Beta-lactamase Assay, Ratio, Phase 2 (AID 2283592; active = hit-call score of the fitted dose curve at least 0.9, where 1 is the maximum)
# Procedure, shortened: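 Cleaved-to-uncleaved substrate ratio (460 vs 530 nm) measured in HCT116 cells with an inducible beta-lactamase reporter linked to p53 activity. Compounds incubated 16 h at 37C before 2 h room-temperature CCF4-AM loading.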
# [15] = TOX21_p53_BLA_p3_viability: Viability Assessment in the Tox21 HCT-116 p53 Agonism Beta-lactamase Assay, Phase 3 (AID 2283593; active = hit-call score of the fitted dose curve at least 0.9, where 1 is the maximum;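 note: cells exposed to compound for 16 h before reading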)
# Procedure, shortened: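 HCT116 cells, 4000/well, dosed 5 h after plating by pin transfer (217-fold dilution from DMSO stock) and incubated 16 h at 37C, 5% CO2. Viability read as ATP luminescence with CellTiter-Glo after 30 min at room temperature.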
# [16] = TOX21_p53_BLA_p4_viability: Viability Assessment in the Tox21 HCT-116 p53 Agonism Beta-lactamase Assay, Phase 4 (AID 2283597; active = hit-call score of the fitted dose curve at least 0.9, where 1 is the maximum;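 note: hits lower the luminescence signal meaning cytotoxicity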)
# Procedure, shortened: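 Viability is taken as cellular ATP: after 16 h compound exposure of HCT116 cells and a 2 h room-temperature CCF4-AM substrate step, CellTiter-Glo reagent is added and luminescence is measured 30 min later.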
# [17] = read-out: X-box binding protein 1 (XBP1), XBP1 (gene 7494); assay: LTEA_HepaRG_XBP1: Life Technologies and Expression Analysis (LTEA) Assay for X-box binding protein 1 (XBP1) using HepaRG (AID 2283540); details: mRNA level, 48 h; actives raise or lower the signal
# Procedure, shortened: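 Human HepaRG monolayers receive test chemical for 48 h across an eight-point half-log series starting at 100 uM. XBP1 mRNA gain or loss is scored against DMSO by qRT-PCR.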
# [18] = ATG_XTT_Cytotoxicity: Cytotoxicity Assessment in the Attagene TRANS-FACTORIAL HepG2 Assay (AID 2283584; active = hit-call score of the fitted dose curve at least 0.9, where 1 is the maximum)
# Procedure, shortened: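 Transfect HepG2 with GAL4-UAS reporter units, dose compound, incubate 24 h, then measure viable cell number by XTT. Fit concentration response against DMSO baseline.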
# [19] = target: Cellular tumor antigen p53 (Homo sapiens) (UniProt P04637); assay: TOX21_p53_BLA_p3_ratio: Tox21 HCT-116 p53 Agonism Beta-lactamase Assay, Ratio, Phase 3 (AID 2283596; active = hit-call score of the fitted dose curve at least 0.9, where 1 is the maximum)
# Procedure, shortened: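 Cells were seeded at 4000/well, rested 5 h at 37C, then dosed with DMSO compound solutions (217-fold dilution) for 16 h. CCF4-AM substrate was loaded for 2 h at room temperature, and the 460/530 nm emission ratio was fitted for gain of signal versus DMSO.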
# Sequence of Signal transducer and activator of transcription 3 (Homo sapiens) (P40763 whole entry, looked up): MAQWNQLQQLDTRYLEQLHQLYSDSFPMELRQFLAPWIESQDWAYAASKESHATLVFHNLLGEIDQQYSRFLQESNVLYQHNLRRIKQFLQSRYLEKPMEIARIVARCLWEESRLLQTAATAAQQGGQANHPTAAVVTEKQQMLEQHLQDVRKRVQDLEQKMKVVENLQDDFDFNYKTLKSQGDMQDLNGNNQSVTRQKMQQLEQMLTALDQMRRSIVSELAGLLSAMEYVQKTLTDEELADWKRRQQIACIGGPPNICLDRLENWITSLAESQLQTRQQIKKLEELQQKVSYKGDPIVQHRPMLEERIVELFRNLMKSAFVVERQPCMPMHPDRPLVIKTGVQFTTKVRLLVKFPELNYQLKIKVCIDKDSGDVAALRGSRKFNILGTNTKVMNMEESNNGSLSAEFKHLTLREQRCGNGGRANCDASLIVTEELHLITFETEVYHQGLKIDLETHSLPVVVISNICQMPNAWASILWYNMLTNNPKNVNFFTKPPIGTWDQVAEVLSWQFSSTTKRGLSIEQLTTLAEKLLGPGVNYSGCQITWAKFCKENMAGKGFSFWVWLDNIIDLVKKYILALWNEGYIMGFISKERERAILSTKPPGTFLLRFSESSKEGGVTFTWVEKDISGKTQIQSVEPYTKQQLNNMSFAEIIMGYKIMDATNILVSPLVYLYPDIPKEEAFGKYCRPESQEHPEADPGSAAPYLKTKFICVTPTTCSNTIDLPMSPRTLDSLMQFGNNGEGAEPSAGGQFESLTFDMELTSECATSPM
# Sequence of Cellular tumor antigen p53 (Homo sapiens) (P04637 whole entry, looked up): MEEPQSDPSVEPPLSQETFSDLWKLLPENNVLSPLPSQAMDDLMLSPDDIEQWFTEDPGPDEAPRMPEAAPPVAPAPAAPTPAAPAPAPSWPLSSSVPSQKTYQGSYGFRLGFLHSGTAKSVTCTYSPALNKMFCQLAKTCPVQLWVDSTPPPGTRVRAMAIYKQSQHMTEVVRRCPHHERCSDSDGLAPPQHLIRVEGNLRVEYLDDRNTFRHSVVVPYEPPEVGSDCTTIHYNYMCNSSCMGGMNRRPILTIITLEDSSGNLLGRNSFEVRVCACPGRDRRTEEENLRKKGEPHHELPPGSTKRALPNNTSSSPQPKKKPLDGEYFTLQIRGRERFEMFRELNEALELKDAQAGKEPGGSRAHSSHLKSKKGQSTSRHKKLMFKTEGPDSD
structure (smiles),measurement,setting,value
O=[N+]([O-])C(CO)(CO)CO,outcome,[1],inactive
same,outcome,[2],inactive
same,outcome,[3],inactive
same,outcome,[4],inactive
same,outcome,[5],inactive
same,outcome,[6],inactive
same,outcome,"TIMP1, TIMP1 (gene 7076)",inactive
same,outcome,[7],inactive
same,outcome,[8],inactive
same,outcome,[9],inactive
same,outcome,[10],inactive
same,outcome,[11],inactive
same,outcome,[12],inactive
same,outcome,[13],inactive
same,outcome,[14],inactive
same,outcome,[15],inactive
same,outcome,[16],inactive
CCNc1cccc(C)c1,outcome,[1],inactive
same,outcome,[2],inactive
same,outcome,[3],inactive
same,outcome,[4],inactive
same,outcome,[5],inactive
same,outcome,[6],inactive
same,outcome,"TIMP1, TIMP1 (gene 7076)",inactive
same,outcome,[7],inactive
same,outcome,[8],inactive
same,outcome,[9],inactive
same,outcome,[10],inactive
same,outcome,[17],inactive
same,outcome,[12],inactive
same,outcome,[18],inactive
same,outcome,[13],inactive
same,outcome,[14],inactive
same,outcome,[15],inactive
same,outcome,[19],inactive
same,outcome,[16],inactive
CC(C)(C)c1cc(O)c(C(C)(C)C)cc1O,outcome,[1],inactive
same,outcome,[2],inactive
same,AC50,[3],79.1 µM (active)
same,AC50,[4],90.9 µM (active)
same,outcome,[5],inactive
same,outcome,[6],inactive
same,AC50,"TIMP1, TIMP1 (gene 7076)",50 µM (active)
same,AC50,[7],78.3 µM (active)
same,AC50,[8],78.9 µM (active)
same,AC50,[9],86.7 µM (active)
same,AC50,[10],89.2 µM (active)
same,AC50,[11],91.3 µM (active)
same,AC50,[12],73.5 µM (active)
same,outcome,[13],inactive
same,AC50,[14],80.1 µM (active)
same,outcome,[15],inactive
same,AC50,[19],71.6 µM (active)
same,AC50,[16],69 µM (active)
Nc1nc(N)c2nc(CNc3ccc(C(=O)N[C@@H](CCC(=O)O)C(=O)O)cc3)cnc2n1,outcome,[1],inactive
same,outcome,[2],inactive
same,outcome,[3],inactive
same,AC50,[4],0.0974 µM (active)
same,outcome,[5],inactive
same,outcome,[6],inactive
same,outcome,"TIMP1, TIMP1 (gene 7076)",inactive
same,outcome,[7],inactive
same,outcome,[8],inactive
same,outcome,[9],inactive
same,outcome,[10],inactive
same,outcome,[11],inactive
same,outcome,[17],inactive
same,outcome,[18],inactive
same,AC50,[13],0.0118 µM (active)
same,outcome,[13],inactive
same,AC50,[14],0.0308 µM (active)
same,outcome,[14],inactive
same,AC50,[15],0.0381 µM (active)
same,AC50,[19],0.0688 µM (active)
same,outcome,[19],inactive
same,AC50,[16],0.0491 µM (active)
same,outcome,[16],inactive
CCCCCCCCCCCCCCCCCC(=O)O,outcome,[1],inactive
same,outcome,[2],inactive
same,outcome,[3],inactive
same,outcome,[4],inactive
same,outcome,[5],inactive
same,outcome,[6],inactive
same,outcome,"TIMP1, TIMP1 (gene 7076)",inactive
same,outcome,[7],inactive
same,outcome,[8],inactive
same,outcome,[9],inactive
same,outcome,[10],inactive
same,outcome,[17],inactive
same,outcome,[12],inactive
same,outcome,[18],inactive
Cc1cc(NC(=O)C(=O)O)cc(C)c1Oc1ccc(O)c2c1CCC2,outcome,[1],inactive
same,outcome,[2],inactive
same,AC50,[3],50 µM (active)
same,AC50,[4],0.526 µM (active)
same,outcome,[5],inactive
same,outcome,[6],inactive
same,outcome,"TIMP1, TIMP1 (gene 7076)",inactive
same,outcome,[7],inactive
same,outcome,[8],inactive
same,outcome,[9],inactive
same,outcome,[10],inactive
same,outcome,[11],inactive
same,outcome,[17],inactive
same,outcome,[12],inactive
same,outcome,[14],inactive
same,outcome,[19],inactive
CCCCCC(=O)O,outcome,[1],inactive
same,outcome,[2],inactive
same,outcome,[3],inactive
same,outcome,[4],inactive
same,outcome,[5],inactive
same,outcome,[6],inactive
same,outcome,"TIMP1, TIMP1 (gene 7076)",inactive
same,outcome,[7],inactive
same,outcome,[8],inactive
same,outcome,[9],inactive
same,outcome,[10],inactive
same,outcome,[11],inactive
same,outcome,[17],inactive
same,outcome,[12],inactive
same,outcome,[18],inactive
same,outcome,[13],inactive
same,outcome,[14],inactive
same,outcome,[15],inactive
same,outcome,[19],inactive
same,outcome,[16],inactive
